Experimental data taken from PubChem BioAssay AID1022 (Emory University Molecular Libraries Screening Center, 2008).
Screen size: about 220,000 compounds; about 3,300 (1.5%) were called active. Only a selection was taken, and actives are over-represented in it overall. Unmarked numbers belong to inactive results.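 How the source made its calls: active means compounds that cut the protein-peptide binding signal by more than 50% relative to plate controls in a single-dose test; inactive means the rest.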

Biological target: Induced myeloid leukemia cell differentiation protein Mcl-1 (Homo sapiens) (UniProt Q07820)
Sequence (Q07820 whole entry, looked up): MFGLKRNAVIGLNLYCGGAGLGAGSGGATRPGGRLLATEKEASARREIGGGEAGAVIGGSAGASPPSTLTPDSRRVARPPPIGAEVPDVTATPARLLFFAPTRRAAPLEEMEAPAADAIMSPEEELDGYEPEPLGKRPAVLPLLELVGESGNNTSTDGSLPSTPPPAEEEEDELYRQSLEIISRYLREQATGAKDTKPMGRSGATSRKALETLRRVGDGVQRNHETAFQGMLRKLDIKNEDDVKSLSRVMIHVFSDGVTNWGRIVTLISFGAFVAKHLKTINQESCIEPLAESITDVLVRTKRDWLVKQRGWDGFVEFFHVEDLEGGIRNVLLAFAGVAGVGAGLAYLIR
Test: Mcl-1/Noxa binding inhibitors, primary screen, biochemical, TR-FRET, 1536-well (AID 1022);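 further: His-tagged Mcl-1 with rhodamine Noxa BH3 peptide and terbium anti-His antibody; 0% = Mcl-1 plus Noxa peptide wells and 100% = peptide-only wells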
Settings: TR-FRET Mcl-1/Noxa peptide binding, 2 h; at 21.7 µM; stronger effect = higher value

In order of rising inhibition:
1. O=C(NNC(=S)Nc1ccc(F)cc1)[C@H]1C[C@@H]1c1ccccc1  -82.4%
2. Cc1nc(-c2ccc(Cl)cc2)sc1C(=O)NN  -14.8%
3. Cc1ccc(S(=O)(=O)NNC(=S)NC(C)(C)C)cc1  -14.3%
4. Cc1cccc(NC(=O)CSc2nnc(CCNC(=O)OC(C)(C)C)o2)c1C  -10.6%
5. CN1CCN(c2ncc3c(n2)CC(c2ccccc2F)CC3=O)CC1 (stereo unspecified)  -10.3%
6. CC(=O)NC(CC(=O)Nc1nccs1)c1ccccc1 (stereo unspecified)  -8.98%
7. O=C(NCc1ccc(F)cc1)C1CCC(CNc2c(N3CCOCC3)c(=O)c2=O)CC1 (stereo unspecified)  -8.83%
8. CCO[C@@H]1OC(C(=O)NC2CC2)=C[C@H](C)[C@H]1CCCO  -4.75%
9. COC(=O)c1ccc(COc2ccc(/C=N/NC(=O)C(=O)Nc3ccc(OC)cc3)cc2OC)o1  -4.48%
10. Cc1ccc(S(=O)(=O)N(C)C)cc1NC(=O)c1n[nH]c(=O)c2ccccc12  -4.07%
11. C/C=C\C=C\C(=O)N1CC2(CC(c3cccc(NC(=O)/C(C)=C\C)c3)=NO2)C[C@H]1C(N)=O (stereo partly specified)  -3.38%
12. CC(NCc1ccccc1OC1CCCC1)c1ccccc1 (stereo unspecified)  -3.22%
13. CC1(C)CC(=O)C(N=Nc2c(F)cccc2F)=C(O)C1  -2.76%
14. Cc1ccc(-c2csc(-c3cc(C)on3)n2)cc1  -2.5%
15. CCOC(=O)c1ccc(S(=O)(=O)N(CCO)Cc2cc3cc(OC)c(OC)cc3[nH]c2=O)cc1  -2.09%
16. CN(CC(=O)NCCc1ccccn1)S(=O)(=O)c1ccc(Cl)cc1  0.36%
17. CC1=CC2=NC(=O)/C(=C/c3coc4ccccc4c3=O)C(=N)N2O1  1.38%
18. O=C(NC(=O)N1CCSCC1)c1c(Cl)cccc1Cl  2.15%
19. Cc1ccc(C(=O)N/C(=C\c2ccco2)C(=O)NC2CCS(=O)(=O)C2)cc1 (stereo unspecified)  2.28%
20. CCCN(CCC)CC(O)COc1ccccc1C(=O)Nc1ccccc1 (stereo unspecified)  2.75%
21. O=S(=O)(c1cccc(-c2nnc3n2CCCCC3)c1)N1CCOCC1  3.07%
22. Cc1cc(-c2nc(C)c(-c3nnc(SCC(=O)Nc4ccccc4)n3C)s2)no1  3.26%
23. CCN(CC)C(=O)c1ccc(O)c(OC)c1  4.61%
24. CC1=CC(C)(C)NC(=S)N1NC(=O)c1ccccc1Cl  5.81%
25. Nc1nc(SC23CC4CC(CC(C4)C2)C3)ns1  5.98%
26. O=C(Cn1cnc2c(cnn2-c2ccccc2)c1=O)NCc1ccccc1  6.36%
27. O=C(NCc1ccccn1)c1cc(-c2ccccc2Cl)on1  8.56%
28. C/C=C(/C)C(=O)Nc1cccc(C2=NOC3(C2)C[C@@H](C(N)=O)N(C(=O)C2(C)CC2)C3)c1 (stereo partly specified)  10.3%
29. Cc1ccc(C(=O)Nc2cccc3ncccc23)cc1[N+](=O)[O-]  10.6%
30. O=C(Nc1cccc2ncccc12)C(Cl)(Cl)Cl  11.1%
31. Cc1ccc(SCC(=O)c2sc(-c3ccccc3)nc2C)cc1  12%
32. COc1ccc(C)cc1Nc1nc(-c2c(C)[nH]c3ccccc23)cs1  12.8%
33. COc1ccc(Nc2nc(-c3ccccc3)cs2)cc1  13.3%
34. COc1cc(C(=S)NC2CCCCC2)ccc1O  14.7%
35. O=C(NCc1ccccn1)c1cc(Br)ccc1Cl  15.5%
36. COc1ccccc1OCC(=O)O/N=C(\N)c1ccccn1  17.8%
37. CCOC(=O)c1cn[nH]c1NC(=S)Nc1ccccc1  18.3%
38. C=CC1C(OC2OC(CO)C(O)C(O)C2O)OC=C(C(=O)OC)C1CC1CC(=O)CC(CC(=O)CCc2ccc(O)cc2)O1 (stereo unspecified)  18.5%
39. COc1ccc(-c2csc(Nc3ccccn3)n2)cc1  19.1%
40. COc1ccc(NC(=O)Nc2ccc3nsnc3c2)cc1  20.7%
41. Nc1ncc(-c2cc3ccccc3oc2=O)s1  21.7%
42. O=C(CNC(=O)COc1ccccc1)NCCc1ccccn1  23.7%
43. CC(C)(C)c1ccc(/C=C2\Oc3c(ccc(O)c3CN3CCN(CCO)CC3)C2=O)cc1  23.9%
44. O=C(Nc1ccc(N2CCOCC2)nc1)c1c(F)cccc1F  25.6%
45. CC(C)(C)NC(=O)Cn1cnc2cc([N+](=O)[O-])ccc2c1=O  27.1%
46. COc1ccc(NC(=O)Nc2ccc3nc(C)c(C)nc3c2)cc1  32.9%
47. CCNc1nc(-c2cc3ccccc3o2)cs1  37.2%
48. COc1ccc2nc(Nc3nc(-c4ccncc4)cs3)sc2c1  43.5%
49. COc1cc(/C=C(\C#N)C(=O)Nc2ccc3ccccc3c2)c([N+](=O)[O-])cc1OC  50.2%

For C=C(C)C(=O)Nc1cccc(C2=NOC3(C2)C[C@H](C(N)=O)N(C(=O)C(c2ccccc2)c2ccccc2)C3)c1 (stereo partly specified), the inhibition was 79.5% (active).
With COc1ccc(NC(=O)/C(C#N)=C\c2cc(OC)c(OCc3ccc(C(=O)O)cc3)cc2Br)cc1 the inhibition was 61.8% (active).
In the case of Cc1nc(-c2ccc(Cl)cc2)sc1C(=O)CBr, the inhibition is reported as 61% (active).
In the case of COc1cc(C(=O)Nn2c(O)c(C3=c4ccccc4=NC3=O)sc2=S)ccc1O, the inhibition is reported as 58.1% (active).
For O=S(=O)(/C=C/c1ccccc1)NCCc1ccccn1, the inhibition was 70% (active).
COCCNC(=O)Nc1ccc2nc(-c3ccco3)c(-c3ccco3)nc2c1 was tested, and the inhibition was 107% (active).
For O=C(NCc1ccccn1)c1ccc2nc(-c3ccco3)c(-c3ccco3)nc2c1, the inhibition was 91.8% (active).
In the case of COc1ccc(OC)c(Nc2nc(-c3ccc(O)c(O)c3)cs2)c1, the inhibition is reported as 69.2% (active).
O=c1oc2ccccc2cc1-c1csc(Nc2ccc(O)cc2)n1 was tested, and the inhibition was 101% (active).
With COc1ccc(-c2csc(Nc3ccc(O)cc3)n2)cc1 the inhibition was 69.4% (active).
O=C(Cn1cnc2cc([N+](=O)[O-])ccc2c1=O)NC(=O)NCc1ccccc1 was tested, and the inhibition was 53.5% (active).
For Cc1ccc(/C=C(\C#N)C(=O)Nc2cccc3ncccc23)o1, the inhibition was 65.7% (active).
